# AHR act – activates the human aryl hydrocarbon receptor | P35869 | AHR-responsive luciferase reporter cells, luminescence | activation, % at 5 µM | 2.5% of 320,000 active; in the data active = activation above about 47%
# HIF activator – HIF pathway transcriptional activation; activation, % at 7.5 µM (by protocol); U2OS HRE-luciferase reporter, luminescence; normalized: DMSO 0%, desferrioxamine 100%; 0.32% of 300,000 active;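 active = mean activation of at least 10% of the iron chelator positive control signal, with at least half of replicates also reaching 10%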
# PLC-gamma1 inh – PLC-gamma1 (human) inhibition, primary screen | P19174 | purified PLC-gamma1, fluorogenic substrate, fluorescence | inhibition, % at 12.2 µM | 0.84% of 370,000 active | AID 720700; in the data active = inhibition above about 9.5%
# CR mimetic SO – lowers age-related superoxide in aged yeast cells | S. cerevisiae aged cells, superoxide DHE fluorescence; hits give low values | superoxide response (% of plate mean), % at 10 µM | 0.18% of 330,000 active;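 active = superoxide response under a set limit, about three screen SD below normal, cut at about 65% in these data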;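 note: yeast aged for seven days with compound at 30 °C before DHE staining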
# sPLA2-III inh – Inhibits HGIII-sPLA2 liposome hydrolysis, primary screen; Q9NZ20; QFRET BODIPY PC-A2 liposome hydrolysis, fluorescence; inhibition, % at 12.2 µM; 0.56% of 370,000 active;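 active = inhibition above mean plus 3 SD of compounds lying within the high and low control bounds, cut at about 19% in these data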
# Target sequence (Q9NZ20 whole entry, looked up): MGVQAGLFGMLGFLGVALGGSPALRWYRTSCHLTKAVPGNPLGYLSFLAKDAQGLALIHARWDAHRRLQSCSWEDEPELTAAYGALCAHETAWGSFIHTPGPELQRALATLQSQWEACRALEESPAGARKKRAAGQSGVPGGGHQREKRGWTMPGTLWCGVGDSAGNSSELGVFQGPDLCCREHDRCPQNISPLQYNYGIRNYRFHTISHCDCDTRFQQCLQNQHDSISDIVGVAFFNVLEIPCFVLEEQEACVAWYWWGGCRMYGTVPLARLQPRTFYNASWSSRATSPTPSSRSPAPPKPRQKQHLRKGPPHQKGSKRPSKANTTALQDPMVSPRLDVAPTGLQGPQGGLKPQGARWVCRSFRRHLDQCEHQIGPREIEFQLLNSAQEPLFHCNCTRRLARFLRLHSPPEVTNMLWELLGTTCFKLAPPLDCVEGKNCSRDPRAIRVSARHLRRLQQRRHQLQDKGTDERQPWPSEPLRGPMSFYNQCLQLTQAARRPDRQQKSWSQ
# PLC-beta3 inh – blocks human PLC-beta3 enzyme activity. Q01970. Purified PLC-beta3, fluorogenic substrate, fluorescence. inhibition, % at 12.2 µM. 0.18% of 370,000 active. AID 720704; in the data active = inhibition above about 11%
# CR mimetic CP – confirmation of caloric restriction mimetics inhibiting yeast age-related superoxide. superoxide response (% of plate), % at 10 µM. shares compounds with CR mimetic SO. AID 434994. S. cerevisiae aging, superoxide DHE fluorescence; hits give low values. 1% of 850 active;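 active = superoxide signal below 65% of the plate average of sample wells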;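 note: cells aged with compound for 7 days at 30 degrees C before staining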
# DHE counter – compound alters DHE oxidation or fluorescence in yeast; AID 435000; shares compounds with CR mimetic SO; fluorescence response, % at 10 µM; 850 tested, under 10 active; S. cerevisiae BY4741, flow cytometry; hits give low values;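 active = fluorescence response below 15%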;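 note: lower means stronger quenching of DHE signal or ROS scavenging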
# Hits are given with their value; - = inactive; . = no result shown. Most compounds without a hit are left out; they make up all but 3.9% or so of the library.
SMILES,AHR act,HIF activator,PLC-gamma1 inh,CR mimetic SO,sPLA2-III inh,PLC-beta3 inh,CR mimetic CP,DHE counter
O=C(NC1CCCC1)c1cccc(S(=O)(=O)N2CCCC2)c1,-,.,-,-,-,-,.,.
CCCCc1ccc2nc(NC(=O)c3cccs3)sc2c1,.,.,-,.,-,-,.,.
COc1cc(OC)cc(C(=O)NCCN2C(=O)C3C4C=CC(C4)C3C2=O)c1 (stereo not given),.,.,-,.,-,-,.,.
O=C(c1ccc([N+](=O)[O-])cc1)N1CCN(C2=NS(=O)(=O)c3ccccc32)CC1,-,-,-,-,-,-,.,.
N/C(=N\OC(=O)CCc1ccccc1)c1ccc(Br)cc1,-,-,-,-,-,-,.,.
CCN(Cc1ccccc1)CC(O)COC(c1ccc(OC)cc1)c1ccc(OC)cc1 (stereo not given),-,-,-,-,-,-,.,.
COc1ccc(C(=O)N2CCN(c3ccc(C)cc3)CC2)cc1OC,-,-,-,-,-,-,-,-
CC(=O)c1c(C)[nH]c(C(=O)OCC(=O)c2c[nH]c3ccccc23)c1C,-,.,-,-,-,-,.,.
Cn1cc(C(=O)N/N=C/c2ccc([N+](=O)[O-])cc2)c2ccccc21,-,-,-,-,-,-,.,.
Cc1ccccc1Nc1nc(Nc2ccccc2C)nc(SC2=NCCS2)n1,-,-,-,-,-,-,.,.
CCOC(=O)c1ccc(S(=O)(=O)N2CCN(CC(O)COc3ccc(C#N)cc3)CC2)cc1 (stereo not given),-,-,-,-,-,-,.,.
CC(=O)c1cccc(CN2CCC(n3nccc3NC(=O)c3ccc4c(c3)OCO4)CC2)c1,-,-,-,-,-,-,.,.
Cc1nc2cc(-c3ccc(Br)cc3)[nH]n2c(=O)c1Cl,.,-,-,-,-,-,-,-
Cc1ccc(NC(=O)c2ccc(CS(=O)(=O)Cc3ccccc3C)o2)cc1C,.,.,-,.,-,-,.,.
COc1ccc(N2C(=O)N3[C@H](c4ccc(Br)cc4)[C@@H]4C(=O)N(C(C)(C)C)C(=O)[C@@H]4[C@]3(Cc3ccccc3)C2=O)cc1,-,-,-,-,-,-,.,.
CCOc1ccc2c(c1)C(C)=CC(C)(C)N2,-,.,-,65,-,-,-,-
CC(=O)Nc1ccc2c(c1)C(=O)N(c1cccc(C)c1)C2=O,-,-,-,-,-,-,.,.
COc1ccc(C(=O)NNC2=Nc3cccc4cccc2c34)cc1,-,-,-,-,-,-,.,.
O=c1cc(-c2ccccc2)nc2cc(-c3ccc(Br)cc3)[nH]n12,-,-,-,53,-,-,-,-
CCOC(=O)NC(=O)/C(C#N)=N\Nc1cccc(OC)c1,-,-,-,-,-,-,-,-
COc1cccc(CNC(=O)[C@H]2CCCN2C(=O)[C@H]2CCCN2C(=O)c2cccc(Cl)c2)c1,.,.,-,.,-,-,.,.
C[C@H]1[C@H](NC(=O)c2ccc(Cl)cc2)CC[C@@]23CCCN2C(=O)CCC[C@@H]13,.,.,-,.,-,-,.,.
Cc1ccc(N/N=C(\C#N)C(=N)N2CCCCCC2)cc1,-,-,-,-,-,-,.,.
Cc1cccc(Nc2nnc(SC/C(O)=C(\C#N)c3nc4ccccc4[nH]3)s2)c1,-,-,-,-,-,-,.,.
CN(CCO)S(=O)(=O)c1ccc2c(c1)C(=NN)c1cc(S(=O)(=O)N(C)CCO)ccc1-2,-,-,-,65,-,-,-,-
SMILES,AHR act,HIF activator,PLC-gamma1 inh,CR mimetic SO,sPLA2-III inh,PLC-beta3 inh,CR mimetic CP,DHE counter
CCN(CC)c1ccc2nc3ccccc3[n+](CC)c2c1,-,-,.,65.0,.,.,-,-
C=CCN1C(=O)/C(=C\C=C2\N(C)c3ccccc3C2(C)C)SC1=S,-,-,-,57,-,-,-,-
Cc1ccc(C(=O)N2CCN(c3ccc(Cl)cc3)CC2)cc1,-,-,-,-,-,-,-,-
Cc1c(F)cccc1NS(=O)(=O)c1ccccc1C#N,-,-,-,-,-,-,-,-
Cc1cc(-c2n[nH]c(=S)n2Cc2ccco2)nn1C,-,-,-,65.0,-,-,-,-
COc1ccc(CN2CCN(Cc3ccc(Br)cc3)CC2)c(OC)c1OC,-,-,-,45.9,-,-,-,-
C[C@@H]1CN([C@H](C)CO)C(=O)CCCn2cc(nn2)CO[C@H]1CN(C)S(=O)(=O)c1cccc(C#N)c1,.,.,-,.,-,-,.,.
O=C(CNCC(=O)Nc1ccc(F)c(F)c1F)Nc1ccc(F)c(F)c1F,-,-,-,65,-,-,-,-
Cc1ccc(C(=O)N/C(=C\c2ccccc2)C(=O)NCCCn2ccnc2)cc1,-,-,-,-,-,-,.,.
CCCOc1ccc2cc(-c3ccccn3)c(=O)oc2c1,-,-,-,59.5,-,-,-,-
CC(=O)N1CCN(C(=O)c2ccc3c(c2)S(=O)(=O)c2ccccc2C3=O)CC1,-,-,-,47.1,-,-,-,-

# Screening data: PubChem BioAssay, several laboratories
